The source made the active and inactive calls.
Assays:
[1] = optical density shifts of acrAB sulA E. coli – strain DRC41, OD650, 48 h, E. coli filamentation inducer project, primary screen (AID 1152); conditions: higher = more signal, called active from +8 up or from −8 down;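 further: E. coli MC1000 strain DRC41 lacking acrAB efflux pump and sulA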
[2] = probe aLefty1 binding on compound microarray – biochemical, small-molecule microarray, 635/667 nm fluorescence, primary screen (AID 1153); conditions: higher = more signal;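 further: score merges spot fluorescence with signal-to-noise ratio from the scanned slide images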
[3] = plasmodial surface anion channel blockers, osmotic lysis – cell-based, P. falciparum Indochina, OD700, 1 h, primary screen (AID 1154); conditions: P. falciparum Indochina infected RBC osmotic lysis, higher = more signal, called active from +8 up or from −8 down
[4] = plasmodial surface anion channel blockers, osmotic lysis – cell-based, P. falciparum Indochina, OD700, 2 h, primary screen (AID 1155);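 further: lysis reports solute entry through the parasite surface anion channel PSAC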; conditions: P. falciparum Indochina infected erythrocytes, higher = more signal, called active from +8 up or from −8 down
[5] = changes in parasitized red cell lysis, either direction – P. falciparum Indochina, OD700, 3 h, PSAC antagonist project, primary screen (AID 1156); conditions: P. falciparum-infected erythrocytes, osmotic lysis, higher = more signal, called active from +8 up or from −8 down
[6] = plasmodial surface anion channel blockers, osmotic lysis – cell-based, P. falciparum Indochina, OD700, 18 h, primary screen (AID 1157); conditions: P. falciparum Indochina infected erythrocytes, osmotic lysis OD700, 18 h; higher = more signal, called active from +8 up or from −8 down
[7] = S6 kinase pathway phospho-S6 level changes – cell-based, A549, cytoblot, luminescence, serum-stimulated, primary screen (AID 1158); conditions: 5 h, higher = more signal;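 further: serum-stimulated A549 lung adenocarcinoma cells; signal is phosphorylated S6 detected by cytoblot immunostaining with HRP secondary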
[8] = target: NADPH oxidase 2 (Homo sapiens) (UniProt P04839); assay: compounds shifting NOX2 Amplex Red fluorescence – cell-based, HEK293-NOX2, PMA-stimulated, NOX inhibitor project, primary screen (AID 1159); conditions: 45 min, higher = more signal, called active from +8 up or from −8 down; further: test concentration not given here
[9] = target: NADPH oxidase 4 (Homo sapiens) (UniProt Q9NPH5); assay: compounds shifting NOX4 Amplex Red fluorescence – cell-based, HEK293-NOX4, tetracycline-induced, NOX inhibitor project, primary screen (AID 1160); conditions: HEK293-NOX4, Amplex Red H2O2 fluorescence, 45 min; higher = more signal, called active from +8 up or from −8 down
[10] = target: NADPH oxidase 5 (Homo sapiens) (UniProt Q96PH1); assay: compounds shifting NOX5 Amplex Red fluorescence – cell-based, HEK293-NOX5, NOX inhibitor project, primary screen (AID 1161); conditions: HEK293-NOX5, ionomycin, 45 min, higher = more signal
[11] = compound effects on lung adenocarcinoma cell viability – A549, calcein-AM fluorescence, 48 h, basal, profiling panel (AID 1162); conditions: higher = more signal; further: test concentration not given here
[12] = compound effects on differentiated 3T3-L1 adipocyte viability – cell-based, 3T3-L1 adipocytes, calcein-AM fluorescence, 48 h, basal, profiling panel (AID 1163); conditions: 3T3-L1 adipocytes viability, higher = more signal; further: test concentration not given here
[13] = compound effects on hepatocellular carcinoma cell viability – HepG2, calcein-AM fluorescence, 48 h, basal, profiling panel (AID 1164); conditions: higher = more signal; further: test concentration not given here
[14] = compound effects on multiple myeloma cell viability – MM1S, calcein-AM fluorescence, 48 h, basal, profiling panel (AID 1165); conditions: higher = more signal; further: test concentration not given here
[15] = calcein-AM signal in unstimulated myeloma cells – cell-based, calcein-AM fluorescence, 48 h, PK04 Diversity Set, profiling panel (AID 1166); conditions: RPMI8226 myeloma viability, higher = more signal;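 further: cells grown under basal conditions without added stimulus; test concentration not given here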
[16] = JC-1 mitochondrial signal, unstimulated HepG2 cells – cell-based, JC-1 fluorescence, 24 h, 100 nL compound, profiling panel (AID 1167); conditions: HepG2 mitochondrial potential, higher = more signal; further: test concentration not given here
[17] = JC-1 mitochondrial signal, unstimulated adipocytes – cell-based, JC-1 fluorescence, 3T3-L1 adipocytes, 24 h, 100 nL compound, profiling panel (AID 1168); conditions: JC-1 mitochondrial fluorescence, higher = more signal, called active from +8 up or from −8 down; further: test concentration not given here
[18] = JC-1 mitochondrial signal, unstimulated myeloma cells – cell-based, JC-1 fluorescence, RPMI8226, 24 h, 100 nL compound, profiling panel (AID 1169); conditions: JC-1 mitochondrial potential fluorescence, higher = more signal; further: test concentration not given here
[19] = JC-1 mitochondrial signal, unstimulated MM1S myeloma – cell-based, JC-1 fluorescence, 24 h, 100 nL compound, profiling panel (AID 1170); conditions: MM1S mitochondrial potential, higher = more signal; further: test concentration not given here
[20] = resazurin metabolic signal in A549 cells – cell-based, resazurin fluorescence, 24 h, PK04 Diversity Set, profiling panel (AID 1171); conditions: A549 viability, higher = more signal, called active from +8 up or from −8 down; further: test concentration not given here

Chain of NADPH oxidase 5 (Homo sapiens) (Q96PH1 whole entry, looked up): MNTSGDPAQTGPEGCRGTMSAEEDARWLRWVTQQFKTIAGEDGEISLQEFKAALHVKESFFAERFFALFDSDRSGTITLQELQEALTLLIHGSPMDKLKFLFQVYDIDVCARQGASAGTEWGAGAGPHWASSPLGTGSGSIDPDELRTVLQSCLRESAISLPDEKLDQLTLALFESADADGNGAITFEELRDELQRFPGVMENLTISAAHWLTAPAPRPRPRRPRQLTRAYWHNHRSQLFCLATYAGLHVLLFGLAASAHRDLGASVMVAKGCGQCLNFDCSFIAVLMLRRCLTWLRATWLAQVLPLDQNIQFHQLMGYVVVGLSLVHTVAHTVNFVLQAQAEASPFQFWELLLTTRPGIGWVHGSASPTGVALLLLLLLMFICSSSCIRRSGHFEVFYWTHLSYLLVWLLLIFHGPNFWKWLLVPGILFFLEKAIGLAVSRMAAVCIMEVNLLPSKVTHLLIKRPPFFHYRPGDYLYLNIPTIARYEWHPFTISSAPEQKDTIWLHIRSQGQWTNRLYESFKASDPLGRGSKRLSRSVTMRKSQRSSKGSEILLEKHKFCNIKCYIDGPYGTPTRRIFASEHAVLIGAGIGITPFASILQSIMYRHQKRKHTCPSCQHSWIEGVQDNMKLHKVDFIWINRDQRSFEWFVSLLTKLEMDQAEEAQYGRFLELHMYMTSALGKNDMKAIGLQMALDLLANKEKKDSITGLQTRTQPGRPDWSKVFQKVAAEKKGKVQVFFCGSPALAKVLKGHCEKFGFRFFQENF
Chain of NADPH oxidase 2 (Homo sapiens) (P04839 whole entry, looked up): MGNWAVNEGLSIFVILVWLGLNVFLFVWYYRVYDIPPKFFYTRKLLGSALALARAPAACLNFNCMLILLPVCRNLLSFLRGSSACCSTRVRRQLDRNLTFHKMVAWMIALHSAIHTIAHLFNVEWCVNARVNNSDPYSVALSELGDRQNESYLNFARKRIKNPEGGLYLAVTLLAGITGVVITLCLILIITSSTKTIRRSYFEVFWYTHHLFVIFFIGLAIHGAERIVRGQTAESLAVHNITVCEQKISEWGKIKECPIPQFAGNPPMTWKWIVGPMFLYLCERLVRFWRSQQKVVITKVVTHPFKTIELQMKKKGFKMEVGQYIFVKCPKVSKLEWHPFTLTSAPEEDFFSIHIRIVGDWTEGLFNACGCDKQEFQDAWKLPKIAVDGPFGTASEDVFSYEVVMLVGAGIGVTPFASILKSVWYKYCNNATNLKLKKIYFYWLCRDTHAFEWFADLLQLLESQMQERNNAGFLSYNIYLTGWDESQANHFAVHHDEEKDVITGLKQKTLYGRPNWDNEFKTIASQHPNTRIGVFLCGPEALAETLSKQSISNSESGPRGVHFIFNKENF
Chain of NADPH oxidase 4 (Homo sapiens) (Q9NPH5 whole entry, looked up): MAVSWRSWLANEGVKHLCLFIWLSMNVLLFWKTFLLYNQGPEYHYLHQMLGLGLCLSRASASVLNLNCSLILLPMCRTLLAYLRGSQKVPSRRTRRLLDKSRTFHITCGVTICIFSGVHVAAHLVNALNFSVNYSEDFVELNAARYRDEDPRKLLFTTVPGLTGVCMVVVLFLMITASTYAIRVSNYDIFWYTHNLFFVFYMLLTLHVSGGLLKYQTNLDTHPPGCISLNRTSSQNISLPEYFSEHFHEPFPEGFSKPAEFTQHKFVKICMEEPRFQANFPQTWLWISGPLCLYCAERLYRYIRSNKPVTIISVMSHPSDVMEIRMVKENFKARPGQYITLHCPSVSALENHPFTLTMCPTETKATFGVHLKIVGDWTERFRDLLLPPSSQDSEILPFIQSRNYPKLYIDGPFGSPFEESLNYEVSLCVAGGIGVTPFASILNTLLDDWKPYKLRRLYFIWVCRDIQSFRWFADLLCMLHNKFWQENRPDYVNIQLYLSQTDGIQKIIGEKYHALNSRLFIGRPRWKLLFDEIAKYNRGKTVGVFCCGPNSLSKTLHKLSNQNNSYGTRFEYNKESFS

Row | Compound | z-score [1] | composite z-score [2] | z-score [3] | z-score [4] | z-score [5] | z-score [6] | z-score [7] | z-score [8] | z-score [9] | z-score [10] | z-score [11] | z-score [12] | z-score [13] | z-score [14] | z-score [15] | z-score [16] | z-score [17] | z-score [18] | z-score [19] | z-score [20]
1 | COC(=O)[C@@]1(Cc2ccc(OC)cc2)[C@H]2c3cc(C(=O)N4CCCC4)n(Cc4ccc(OC(F)(F)F)cc4)c3C[C@H]2CN1C(=O)c1ccccc1 | -1.32 (inactive) | 0.029 | 2.24 (inactive) | 0.453 (inactive) | -0.0152 (inactive) | 1.06 (inactive) | -0.174 | 1.11 (inactive) | 1.56 (inactive) | 2.4 | -0.77 | -0.25 | -0.871 | -0.889 | -2.45 | 0.225 | -0.621 (inactive) | -0.638 | -1.58 | -0.995 (inactive)
2 | C=C[C@@H](OC)[C@H](OC(=O)Nc1ccc(OC)cc1)c1ccc(OC)c(O)c1 | 0.139 (inactive) | -0.123 | 2.48 (inactive) | 0.96 (inactive) | 0.0081 (inactive) | 0.45 (inactive) | -0.0451 | -2.52 (inactive) | -1.04 (inactive) | -1.2 | -0.464 | 0.605 | -0.192 | -0.0794 | 1.05 | -0.733 | 0.141 (inactive) | 0.616 | 0.454 | 0.376 (inactive)
3 | C=CCC(OC(C)=O)[C@@H]1[C@@H](N(Cc2ccc(-c3ccccc3)cc2)C(=O)c2ccc(C)cc2)c2cc(OCCCO)ccc2N1C(=O)Cc1ccc2ccccc2c1 (stereo not given in full) | 2.43 (inactive) | -0.0011 | -0.0828 (inactive) | -0.66 (inactive) | -1.45 (inactive) | -0.938 (inactive) | 1.23 | -1.68 (inactive) | 0.934 (inactive) | 1.62 | 1.35 | 0.844 | 0.769 | 0.697 | 0.922 | 3.38 | 0.144 (inactive) | -0.0998 | 1.14 | 0.887 (inactive)
4 | COCCOC(=O)N1C(=O)[C@@]2(c3cc(C#CCC(C(=O)OC)C(=O)OC)ccc31)[C@H](C(=O)NC[C@H](O)c1ccccc1)[C@H]1C(=O)O[C@H](c3ccccc3)[C@H](c3ccccc3)N1[C@@H]2c1ccc(O)cc1 | -0.128 (inactive) | 0.0977 | 2.35 (inactive) | -0.27 (inactive) | 0.283 (inactive) | 0.27 (inactive) | 0.0648 | 1.71 (inactive) | 1.01 (inactive) | 1.84 | 0.395 | 0.408 | 1.26 | -0.99 | -1.74 | 0.126 | -0.489 (inactive) | -0.39 | -0.491 | -0.227 (inactive)
5 | C=C(C(=O)CC[C@H](OC(=O)c1ccccc1-c1ccccc1C(=O)O)c1ccccc1OCCO)C(C)C | 0.342 (inactive) | -0.0573 | 6.14 (inactive) | 1.12 (inactive) | 2.1 (inactive) | 0.577 (inactive) | -0.549 | 2.97 (inactive) | -0.13 (inactive) | -1.51 | 0.301 | 1.72 | 0.255 | -3.44 | -2.35 | -0.266 | 0.585 (inactive) | -0.636 | 0.63 | 0.109 (inactive)
6 | CCOC(=O)C1=C[C@@H](C(C)(C)C)N(S(=O)(=O)c2ccc(C)cc2)[C@H]1c1ccc(C)cc1 | -1.92 (inactive) | 0.121 | 0.302 (inactive) | 0.54 (inactive) | 0.0464 (inactive) | -0.0532 (inactive) | -0.53 | -0.875 (inactive) | -0.25 (inactive) | 0.251 | -0.681 | 0.226 | -1.73 | -1.01 | -1.1 | 6.67 | -0.251 (inactive) | -0.901 | 0.933 | 0.51 (inactive)
7 | CCCCC(=O)N(CCN1CCOCC1)[C@@H]1CC(C(=O)NCCO)=C[C@H](Oc2c(I)cc(CO)cc2OC)[C@H]1O | 1.4 (inactive) | -0.235 | 3.89 (inactive) | 0.756 (inactive) | 0.098 (inactive) | 0.133 (inactive) | -0.0612 | -0.381 (inactive) | 0.577 (inactive) | 0.613 | 1.5 | -1.07 | 0.569 | 0.135 | -0.157 | -0.959 | -0.716 (inactive) | -0.277 | -0.109 | -0.0043 (inactive)
8 | O=c1cccc(-c2ccc(F)cc2)o1 | -0.527 (inactive) | 0.0367 | 1.74 (inactive) | 0.624 (inactive) | -0.099 (inactive) | 0.832 (inactive) | -0.387 | 0.227 (inactive) | -1.19 (inactive) | -0.184 | -0.562 | 0.616 | -0.606 | -0.0871 | -0.913 | 0.0366 | 0.5 (inactive) | 0.036 | -0.0644 | -0.0964 (inactive)
9 | NC(=O)[C@@H]1[C@H]2C(=O)O[C@H](c3ccccc3)[C@H](c3ccccc3)N2[C@H](c2ccc(OCCO)cc2)[C@@]12C(=O)Nc1ccc(C#CCCO)cc12 | 0.498 (inactive) | 0.0253 | 22.5 (active) | 4.8 (inactive) | 2.59 (inactive) | 0.908 (inactive) | 0.229 | 1.5 (inactive) | 1.15 (inactive) | 0.92 | -0.0173 | -0.387 | 1.17 | -0.929 | 0.698 | -0.704 | -0.391 (inactive) | -0.323 | -0.939 | -0.65 (inactive)
10 | COc1cc2c(cc1OC)CN(C(=O)[C@@H]1[C@H]3C(=O)O[C@H](c4ccccc4)[C@H](c4ccccc4)N3[C@H](c3ccc(O)cc3)[C@@]13C(=O)Nc1ccc(C#CCCO)cc13)CC2 | -0.0186 (inactive) | -0.149 | 0.125 (inactive) | 0.448 (inactive) | 1.16 (inactive) | 0.165 (inactive) | -0.42 | 0.777 (inactive) | 0.152 (inactive) | 0.532 | -0.446 | -0.423 | -0.314 | -0.0118 | 0.191 | -2.29 | 0.0304 (inactive) | -0.294 | -0.492 | 0.156 (inactive)
11 | COc1ccc([Si](C)(C)[C@H]2[C@H](CCO)O[C@@]3(C(=O)N(Cc4ccc(N5C(=O)c6ccccc6Oc6ccccc65)cc4)c4ccccc43)[C@@H]2C)cc1 | 0.157 (inactive) | 0.0211 | 4.29 (inactive) | 2.83 (inactive) | -1.44 (inactive) | 1.38 (inactive) | 0.211 | -0.681 (inactive) | 2.36 (inactive) | 1.9 | -0.573 | 0.56 | -2.71 | -2.79 | -4.04 | 0.0142 | 0.821 (inactive) | -1.01 | -2.04 | -2.45 (inactive)
12 | C=C(/C(=C/C[C@@H](OC(=O)c1ccncc1)c1cccc(OCCO)c1)c1cnc2ccccc2c1)C(C)C | 0.172 (inactive) | 0.13 | 13.7 (active) | 1.86 (inactive) | 1.32 (inactive) | 0.897 (inactive) | 0.199 | -1.34 (inactive) | -0.507 (inactive) | -0.782 | 0.509 | 1.55 | 0.0856 | -2.52 | -0.467 | 1.42 | -0.45 (inactive) | -0.533 | 0.817 | 0.128 (inactive)
13 | CN1C(=O)[C@@H]2[C@@H](CC(COc3ccccc3)=C([C@H](O)CCc3ccccc3)[C@@H]2CO)C1=O | 2.03 (inactive) | -0.328 | 29.5 (active) | 21.6 (active) | -0.0433 (inactive) | 1.43 (inactive) | 0.867 | -0.561 (inactive) | 0.867 (inactive) | 0.199 | 1.9 | -0.13 | 0.943 | 0.445 | -0.388 | 0.397 | 0.813 (inactive) | -0.274 | 0.472 | -0.123 (inactive)

Reference: PubChem BioAssay
